Read-out in assay [1]: Human Leukocyte Antigen - DR isotype (HLADR), HLA-DRA (gene 3122)
Put plainly: BSK_3C_HLADR: BioMAP Diversity Plus: 3C Assay for Human Leukocyte Antigen - DR isotype (HLADR) Biomarker Activity (AID 2283019).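 For outcome: ELISA of cell-surface HLA-DR on HUVEC 24 h after dosing.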 The following applies: primary human endothelial cells (HUVEC); actives raise or lower the signal. A digest of the protocol: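 Endothelial cells from human umbilical vein are treated with test chemical; after 24 h, HLA-DR levels are measured by ELISA. Data are fitted in both directions using DMSO as the baseline.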

Read-out in assay [2]: Interleukin-8 (IL8), CXCL8 (gene 3576)
Put plainly: BSK_3C_IL8: BioMAP Diversity Plus: 3C Assay for Interleukin-8 (IL8) Biomarker Activity (AID 2283020). The following applies: primary human endothelial cells (HUVEC); actives raise or lower the signal. A digest of the protocol: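 Endothelial primary cells of human umbilical vein origin are dosed with chemical; after 24 h the IL-8 biomarker is measured by ELISA, and concentration–response is fitted in both directions versus DMSO.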

Read-out in assay [3]: Monokine induced gamma interferon (MIG), CXCL9 (gene 4283)
The experiment in a line: BSK_3C_MIG: BioMAP Diversity Plus: 3C Assay for Monokine induced gamma interferon (MIG) Biomarker Activity (AID 2283021). The following applies: primary human endothelial cells (HUVEC); actives raise or lower the signal. The essentials:
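Endothelial primary cells (human umbilical vein) are dosed with test chemical in the 3C system. MIG levels are measured by ELISA at 24 h and fitted in both directions relative to DMSO.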

In assay [4] the target is human Vitamin D Receptor (VDR), VDR (gene 7421) (UniProt P11473). The experiment in a line: ATG_VDR_TRANS: Attagene TRANS-FACTORIAL HepG2 Assay for human Vitamin D Receptor (VDR) (AID 2283022; active = hit-call score of the fitted dose curve at least 0.9, where 1 is the maximum). The essentials: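 Fluorescence of labelled reporter cDNA fragments, resolved by capillary electrophoresis, gives mRNA induction after 24 h treatment of HepG2 cells carrying transfected Gal4-fusion reporter units. Activity is fitted in the positive direction with DMSO as baseline.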
human Vitamin D Receptor (VDR), VDR (gene 7421), sequence (P11473 whole entry, looked up, the tested form may be a part): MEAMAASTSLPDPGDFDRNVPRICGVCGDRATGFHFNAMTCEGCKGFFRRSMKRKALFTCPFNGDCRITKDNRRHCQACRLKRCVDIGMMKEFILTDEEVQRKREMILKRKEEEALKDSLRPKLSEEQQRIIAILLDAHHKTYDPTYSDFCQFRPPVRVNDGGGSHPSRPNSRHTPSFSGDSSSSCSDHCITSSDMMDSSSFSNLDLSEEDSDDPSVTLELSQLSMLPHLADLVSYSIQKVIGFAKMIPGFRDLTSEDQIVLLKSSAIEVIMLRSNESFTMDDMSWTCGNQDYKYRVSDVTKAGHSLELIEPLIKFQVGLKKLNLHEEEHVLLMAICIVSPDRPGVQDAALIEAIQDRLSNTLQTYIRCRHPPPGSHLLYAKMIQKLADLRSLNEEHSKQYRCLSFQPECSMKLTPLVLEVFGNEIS

The nature of assay [5]: BSK_3C_SRB: Viability Assessment in the BioMAP Diversity Plus: 3C Assay (AID 2283023).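 Note: fitted both ways against DMSO so a hit may be signal rise or drop.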 The following applies: primary human endothelial cells (HUVEC). The essentials: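 Cells were dosed with chemical, cultured 24 h, fixed with 10% TCA, stained with 0.1% SRB and read at 560 nm. Human umbilical vein endothelium was used; DMSO served as negative control and baseline.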
Read-out in assay [6]: Matrix Metallopeptidase 1 (MMP1), MMP1 (gene 4312)
Put plainly: BSK_BE3C_MMP1: BioMAP Diversity Plus: BE3C Assay for Matrix Metallopeptidase 1 (MMP1) Biomarker Activity (AID 2283024). The following applies: primary human bronchial epithelial cells; actives raise or lower the signal. A digest of the protocol:
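MMP1 signal, measured by ELISA after a 24 h chemical exposure of human primary bronchial epithelial cells, is analysed with bidirectional fitting using DMSO as negative control.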

Assay [7] is described as follows: BSK_3C_Vis: BioMAP Diversity Plus: 3C Assay for Morphology Visualization (AID 2283025).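 Note: fitted both ways so gain or loss versus DMSO counts.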 The following applies: primary human endothelial cells (HUVEC). The essentials:
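Morphology read by light microscopy serves as a background control for the multiplexed 3C assay in human umbilical vein endothelial cells, taken 24 h after dosing, with DMSO as the negative control and bidirectional curve fitting.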

Read-out in assay [8]: Pselectin, SELP (gene 6403)
The experiment in a line: BSK_4H_Pselectin: BioMAP Diversity Plus: 4H Assay for Pselectin Biomarker Activity (AID 2283026). The following applies: primary human endothelial cells (HUVEC); actives raise or lower the signal. The essentials:
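Endothelial primary cells (human umbilical vein) are dosed, incubated 24 h, and assayed for surface P-selectin by ELISA; responses in either direction are fitted relative to the DMSO negative control.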

Assay [9] is described as follows: BSK_4H_SRB: Viability Assessment in the BioMAP Diversity Plus: 4H Assay (AID 2283027).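 For AC50: curves fitted both ways versus DMSO so AC50 may be loss or gain.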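 Note: cells exposed to compound for 24 h before staining.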 The following applies: primary human endothelial cells (HUVEC). A digest of the protocol: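 HUVEC, 24 h post-dose; 10% TCA fix, 0.1% SRB stain, A560 nm. Total protein = overt cytotoxicity, parallel to biomarker read. Bidirectional fit vs DMSO baseline.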
The nature of assay [10]: BSK_BE3C_SRB: Viability Assessment in the BioMAP Diversity Plus: BE3C Assay (AID 2283028).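 For AC50: fitted both ways so AC50 may mark signal gain or loss versus DMSO.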 The following applies: primary human bronchial epithelial cells. A digest of the protocol: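 Overt cytotoxicity was assessed as total protein in confluent human primary bronchial epithelial cultures 24 h after chemical addition, using 0.1% sulforhodamine B staining read at 560 nm.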

Read-out in assay [11]: Thrombomodulin, THBD (gene 7056)
Put plainly: BSK_3C_Thrombomodulin: BioMAP Diversity Plus: 3C Assay for Thrombomodulin Biomarker Activity (AID 2283029). The settings on record: primary human endothelial cells (HUVEC); actives raise or lower the signal. A digest of the protocol:
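Endothelial cells from umbilical vein are dosed with test chemical and incubated 24 h. Thrombomodulin is then quantified by ELISA, with DMSO serving as negative control and activity baseline.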

Read-out in assay [12]: Urokinase-type plasminogen activator receptor (uPAR), PLAUR (gene 5329)
The experiment in a line: BSK_4H_uPAR: BioMAP Diversity Plus: 4H Assay for Urokinase-type plasminogen activator receptor (uPAR) Biomarker Activity (AID 2283030). The settings on record: primary human endothelial cells (HUVEC); actives raise or lower the signal. A digest of the protocol: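 Chemicals are dosed onto human vascular endothelial primary cells (umbilical vein). After 24 h, uPAR is read by ELISA. Gain or loss of signal is fitted relative to DMSO.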

Read-out in assay [13]: Human Leukocyte Antigen - DR isotype (HLADR), HLA-DRA (gene 3122)
The experiment in a line: BSK_BE3C_HLADR: BioMAP Diversity Plus: BE3C Assay for Human Leukocyte Antigen - DR isotype (HLADR) Biomarker Activity (AID 2283032). The following applies: primary human bronchial epithelial cells; actives raise or lower the signal. The essentials:
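Chemicals are dosed onto BE3C bronchial epithelial cultures of human origin and left 24 h. HLA-DR is then measured by ELISA, and the endpoint is fitted in both directions using DMSO as the activity baseline.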

Read-out in assay [14]: Vascular cell adhesion molecule 1 (VCAM1), VCAM1 (gene 7412)
The experiment in a line: BSK_4H_VCAM1: BioMAP Diversity Plus: 4H Assay for Vascular cell adhesion molecule 1 (VCAM1) Biomarker Activity (AID 2283033).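 For outcome: cell-surface VCAM-1 protein measured by ELISA.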 The following applies: primary human endothelial cells (HUVEC); actives raise or lower the signal. The essentials: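 Chemicals are added to primary human umbilical vein endothelial cells. After 24 h, VCAM-1 levels are measured by ELISA. Values come from bidirectional fitting referenced to DMSO.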

Read-out in assay [15]: Interferon-gamma inducible Protein 10 (IP10), CXCL10 (gene 3627)
Put plainly: BSK_BE3C_IP10: BioMAP Diversity Plus: BE3C Assay for Interferon-gamma inducible Protein 10 (IP10) Biomarker Activity (AID 2283034). The following applies: primary human bronchial epithelial cells; actives raise or lower the signal. A digest of the protocol: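 IP-10 quantified by ELISA serves as the endpoint. Cells: primary human bronchial epithelium, read 24 h after compound addition. Activity is derived by bidirectional fitting with DMSO as negative control.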

Read-out in assay [16]: Transforming growth factor beta 1 (TGFb1), TGFB1 (gene 7040)
Put plainly: BSK_BE3C_TGFb1: BioMAP Diversity Plus: BE3C Assay for Transforming growth factor beta 1 (TGFb1) Biomarker Activity (AID 2283036;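 note: TGF-b1 protein level measured by ELISA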). The settings on record: primary human bronchial epithelial cells; actives raise or lower the signal. The essentials: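 Bronchial epithelial primary cells are treated with test chemical, then TGF-b1 is quantified by ELISA after 24 hours. Values derive from bidirectional fitting against DMSO, with cytotoxicity checked by SRB staining in parallel cultures.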

Read-out in assay [17]: Vascular endothelial growth factor receptor 2 (Homo sapiens) (UniProt P35968)
Put plainly: BSK_4H_VEGFRII: BioMAP Diversity Plus: 4H Assay for Vascular endothelial growth factor receptor 2 (VEGFR2) Biomarker Activity (AID 2283031). The following applies: primary human endothelial cells (HUVEC); actives raise or lower the signal. A digest of the protocol: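 VEGFRII levels on human vascular endothelial primary cells were determined by ELISA at 24 hours post-dosing, with gain- or loss-of-signal fitted against DMSO controls.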

Read-out in assay [18]: Plasminogen activator inhibitor-1 (PAI1), SERPINE1 (gene 5054)
Put plainly: BSK_BE3C_PAI1: BioMAP Diversity Plus: BE3C Assay for Plasminogen activator inhibitor-1 (PAI1) Biomarker Activity (AID 2283037). The settings on record: primary human bronchial epithelial cells; actives raise or lower the signal. The essentials: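 Values derive from bidirectional fitting against DMSO baseline of PAI-1 levels, measured by ELISA in human bronchial epithelial cells 24 h after compound addition.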

Read-out in assay [19]: urokinase plasminogen activator (uPA), PLAU (gene 5328)
The experiment in a line: BSK_BE3C_uPA: BioMAP Diversity Plus: BE3C Assay for urokinase plasminogen activator (uPA) Biomarker Activity (AID 2283038).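 Note: uPA protein level quantified by ELISA in cell cultures; uPA read one day after compound addition.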 The settings on record: primary human bronchial epithelial cells; actives raise or lower the signal. A digest of the protocol: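 Measured by ELISA: uPA from human primary bronchial epithelial cells 24 h after chemical treatment. Values derive from bidirectional curve fitting with DMSO serving as negative control. Total protein by SRB staining in parallel wells flagged overt cytotoxicity.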

Read-out in assay [20]: Monokine induced gamma interferon (MIG), CXCL9 (gene 4283)
Put plainly: BSK_BE3C_MIG: BioMAP Diversity Plus: BE3C Assay for Monokine induced gamma interferon (MIG) Biomarker Activity (AID 2283035).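 Note: MIG protein measured by ELISA in BE3C cultures after 24 h of dosing.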 The settings on record: primary human bronchial epithelial cells; actives raise or lower the signal. The essentials: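 Dose cells (human primary bronchial epithelial), incubate 24 h, quantify MIG by ELISA, then fit concentration–response in both directions relative to DMSO control.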

Where “and” joins values, the source holds several entries; their conditions need not be identical. Equal entries are not always repeated. Records with an inconclusive call do not appear. The source holds several records for some structures; these can differ, active in one and inactive in another. Calls of active or inactive are those of the source. Rule for the calls, unless noted: active = hit-call score of the fitted dose curve at least 0.9, where 1 is the maximum; inactive = score below 0.9.

Broadly, the AC50 is the midpoint of the concentration-response curve, whichever way the signal moves.

On to `O=C(c1ccc(O)cc1O)c1ccc(O)cc1O`, for which the outcome in assay [1], in [2], in [3], in assay [4], in [5] and in assay [6] was inactive. The result in assay [7], in assay [8], in assay [9], in assay [10], in assay [11] and in assay [12] was inactive. Besides, the result in assay [13], in [14] and in [16] was inactive. Moreover, in assay [15], the AC50 is 30.5 µM (active).
Regarding `CCN(CC)C(=O)c1cccc(C)c1`, the result in [1], in assay [2], in [3], in assay [4], in assay [5] and in assay [6] was inactive. Also, the result in assay [7], in assay [8], in [9], in assay [10], in assay [11] and in [12] was inactive. The outcome in assay [17], in assay [13], in assay [14], in [15], in assay [16] and in assay [18] was inactive. Further, in assay [19], the outcome was inactive.
Consider `CSC(=O)c1cccc2nnsc12`, for which the outcome in assay [1], in assay [2], in assay [3], in [4], in assay [5] and in assay [6] was inactive. The outcome in [7], in assay [8], in [9], in assay [10], in assay [11] and in [13] was inactive. The result in [14], in assay [15], in [20], in assay [16], in assay [18] and in assay [19] was inactive.
`CCN(Cc1c(F)cccc1Cl)c1c([N+](=O)[O-])cc(C(F)(F)F)cc1[N+](=O)[O-]`: the AC50 in assay [1] is 5.69 µM (active); in assay [5], 11.8 µM (active); in assay [7] it was 13.7 µM (active); in assay [9], 12.6 µM (active); in [10], 8.78 µM (active); in [14], 4.57 µM (active). For the same compound, the outcome in assay [2], in assay [3], in assay [6], in assay [8], in assay [11] and in assay [12] was inactive. Further, the outcome in assay [13], in assay [15] and in assay [16] was inactive.
Turning to `CC(=O)S[C@@H]1CC2=CC(=O)CC[C@]2(C)[C@H]2CC[C@@]3(C)[C@@H](CC[C@@]34CCC(=O)O4)[C@H]12`, the AC50 in assay [1] was 26.3 µM (active); in [2], 18.9 µM (active); in [5], 25.7 µM (active); in assay [9], 32 µM (active); in [14], 34.3 µM (active); in [15] it was 30.9 µM (active). Further, the result in assay [3], in [4], in assay [6], in assay [7], in assay [10] and in assay [11] was inactive. Moreover, the result in assay [17], in assay [13], in [16] and in assay [19] was inactive.
`COC(=O)c1c(Cl)nn(C)c1S(=O)(=O)NC(=O)Nc1nc(OC)cc(OC)n1`: the result in assay [1], in assay [2], in assay [3], in assay [4], in assay [5] and in [6] was inactive. The result in assay [7], in [8], in assay [9], in assay [10], in [11] and in assay [13] was inactive. Moreover, the outcome in assay [14], in assay [15], in assay [16], in assay [18] and in assay [19] was inactive.
For `CC(C)(c1ccc(O)cc1)c1ccc(O)cc1`, the result in assay [1], in assay [2], in assay [3], in assay [5], in assay [6] and in [7] was inactive. Besides, the result in assay [8], in assay [9], in [10], in assay [11], in [13] and in assay [14] was inactive. For the same compound, the outcome in assay [15] and in [16] was inactive. Besides, the AC50 was 14.2 µM (active) in assay [5]; 39.6 µM (active) and 20 µM (active) in assay [7]; 24 µM (active) in [10]; 7.53 µM (active) in [14]; 9.06 µM (active) in [15].

The record behind these values is PubChem BioAssay (EPA / NIEHS).
